# An excerpt weighted towards active compounds, which were near 10% of everything screened.
# ALDH1A1 block – qHTS Assay for Inhibitors of Aldehyde Dehydrogenase 1 (ALDH1A1); 7.3% of 220,000 active; Potency, µM (top dose mostly 75.3 µM), for inactives: top-dose activity, negative = inhibition, usual class: inhibitors; Purified ALDH1A1, NADH fluorescence, propionaldehyde substrate; Aldehyde dehydrogenase 1A1 (Homo sapiens), P00352;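 also: potency is read from the fitted curve at half-maximal effect; plate controls were no enzyme wells and a reference inhibitor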
# Target sequence (P00352 whole entry, looked up): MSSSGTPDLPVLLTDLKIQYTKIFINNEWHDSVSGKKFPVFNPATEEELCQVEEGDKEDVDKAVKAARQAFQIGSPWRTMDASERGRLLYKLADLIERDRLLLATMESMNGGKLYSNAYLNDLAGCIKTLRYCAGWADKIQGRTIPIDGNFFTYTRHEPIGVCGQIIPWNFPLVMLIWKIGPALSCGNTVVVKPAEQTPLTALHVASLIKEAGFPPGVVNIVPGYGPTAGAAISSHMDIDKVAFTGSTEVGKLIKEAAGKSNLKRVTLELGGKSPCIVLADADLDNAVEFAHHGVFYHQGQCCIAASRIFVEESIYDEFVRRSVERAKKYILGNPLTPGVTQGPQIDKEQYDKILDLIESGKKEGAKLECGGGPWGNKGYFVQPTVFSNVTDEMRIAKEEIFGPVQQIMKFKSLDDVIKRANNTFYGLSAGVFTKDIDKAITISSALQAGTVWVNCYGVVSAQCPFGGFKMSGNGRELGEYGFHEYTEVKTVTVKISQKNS
# LMNA splice mod – qHTS Assay for Modulators of Lamin A Splicing | HeLa LMNA splicing GFP/RFP minigene ratio, 48 h | 0.01% of 200,000 active | Potency, µM (top dose mostly 46.1 µM), for inactives: at the highest dose ratio change, negative = inhibition, most hits filed as inhibitors; active = well fitted inhibition curve with a large enough effect in the signal ratio, with a control signal flat, not every such curve was filed as active; inconclusive = small, poorly fitted or top-dose-only effect, or effect the other way, or a change in a side signal; the % refers to the signal ratio; also: potency is read from the fitted curve at half-maximal effect
#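 Read-out is the ratio of GFP to DsRed2 object intensity, acquired by 488 nm laser-scanning cytometry on HeLa lamin A-EGFP minigene reporter cells. Compound incubation 48 hrs at 37 °C in Opti-MEM with 2% FBS; DMSO 0.5% final.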
# PNC inhibitor – High Content Assay for Compounds that inhibit the Assembly of the Perinucleolar Compartment | PC3M PTB-GFP, PNC prevalence imaging, 16 h; hits give low values | activity change (PNC), negative = inhibition, % at 10 µM | 3.1% of 140,000 active | AID 2417, 2010;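 active = readout at or below -70, meaning at least 70% loss of cells showing the perinucleolar compartment, a nuclear body marking cancer cells; inconclusive = readout between -30 and a set limit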;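 also: plate controls were DMSO wells for no effect and camptothecin positive control wells for full effect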
#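 Read-out is percentage of cells bearing a perinucleolar compartment, from automated 20x imaging of fixed, Hoechst-stained PC3M PTB-GFP cells. Cells were seeded 4 h, then exposed 16 h to compound (23 nl of library stock) in duplicate plates.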
# HPGD inh – qHTS Assay for Inhibitors of HPGD (15-Hydroxyprostaglandin Dehydrogenase). 15-hydroxyprostaglandin dehydrogenase [NAD(+)] (Homo sapiens), P15428. purified HPGD, NADH fluorescence kinetic, PGE2 substrate. Potency, µM, for the others: at the top dose activity change, negative = inhibition, hits mostly inhibitors. 4.3% of 150,000 active. AID 894, 2007; also: potency is read from the fitted curve at half-maximal effect
#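 20 nM HPGD preincubated 15 min at room temperature with compound in 50 mM Tris-HCl pH 8, 0.01% Tween 20. Started with 1 mM NAD+ and 30 uM prostaglandin E2; NADH fluorescence (360/450 nm) read 5 times over 30-s intervals, last minus first.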
# Luc counter – Counterscreen for Luciferase (Kinase-Glo TM) Inhibition; Kinase-Glo luciferase, ATP luminescence, 8 min; Potency, µM (series often up to 38.3 µM), inactives show at the top dose activity change, negative = inhibition, actives largely listed as inhibitors; 0.28% of 200,000 active; AID 1379, 2008; active = well fitted inhibition curve with a large enough effect; inconclusive = small, poorly fitted or top-dose-only effect; also: potency is read from the fitted curve at half-maximal effect; nearly all actives have a fitted effect of over 60% in size
#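 Substrate mix (final 50 mM imidazole pH 7.2, 50 mM KCl, 7 mM MgCl2, 10 uM ATP, 0.01% Tween 20, 0.05% BSA) plus pin-tool compound, then Kinase-Glo detection mix; 8 min ambient, luminescence read.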
# * marks the source's active call; other numbers are inactive results; ? = inconclusive; . = no result shown; [ ] = another dose, or the depositor's remark. Unless noted, calls follow the shape of the dose curve; as a rule, active = well fitted inhibition curve with a large enough effect (not every such curve was filed as active); inconclusive = small, poorly fitted or top-dose-only effect, or another doubt; inactive = no such curve, though single readings can be large or run the other way. Unless noted, % is scaled to controls: 0 for no effect and ±100 for the full control effect.
SMILES,ALDH1A1 block,LMNA splice mod,PNC inhibitor,HPGD inh,Luc counter
NC(=S)N1OC[C@@H]2COc3ccc4ccccc4c3[C@@H]21,13µM*,.,.,.,3%
COc1ccccc1-n1c(SCC(=O)N2CCc3ccccc32)nc2c(c1=O)SCC2,11µM*,?,37,-21%,-1%
CCC(C)(C)C1CCC(=NNS(=O)(=O)c2ccc(C)c([N+](=O)[O-])c2)CC1 (centres undefined),7.9µM*,-6%,?,-3%,-2%
CC(=O)c1ccccc1NCC(=O)Nc1ccc(C)cc1,13µM*,.,.,.,-4%
S=C(Nc1cccc(Cl)c1)NC1CCCCC1,3%,9%,72,-16%,-3%
CCOC(=O)C1C(=O)C=C(c2ccc(C)cc2)CC1c1cccc([N+](=O)[O-])c1 (centres undefined),2.5µM*,?,-1,.,.
Cc1cc(C)cc(NC(=O)c2nnn(Cc3cc(C)ccc3C)c2N)c1,0%,0%,-5,-15%,0%
O=C(O)c1ccccc1NS(=O)(=O)c1cccc2cccnc12,12%,0%,23,3%,4%
COc1ccccc1NC(=O)c1sc2nc3n(c(=O)c2c1C)N=C(c1cccc(Br)c1)CS3,.,8%[46 µM],.,.,.
COc1ccc(-c2cc([C@H](O)C3CCCCN3)c3ccccc3n2)cc1 (some centres undefined),?,.,.,?,-25%[7.66 µM]
CC(C)Oc1ccc(CNC(=O)c2cnc3sc(N4CCCCCC4)nn3c2=O)cc1,.,1%[46 µM],.,.,.
CC1CCN(c2ccc([N+](=O)[O-])cc2C(=O)O)CC1,7%,-5%,26,-2%,4%
CCC(C)N1C(=O)S/C(=C/c2ccc3c(c2)n(C)c(=O)n3C)C1=O (centres undefined),?,.,.,.,-2%
COc1ccc(-c2[nH]c3c(c2-c2c(-n4cccc4)n(C)c(=O)[nH]c2=O)c(=O)[nH]c(=O)n3C)cc1F,.,5%[46 µM],.,.,.
CC(C)NC(=O)N1CC[C@@]2(CCCN(C(=O)Oc3ccccc3)C2)C1,30%,.,.,-1%,-3%
COc1ccc(C(=O)c2no[n+]([O-])c2C(=O)c2ccc(OC)cc2)cc1,1µM*,?,16,?,3%
C=CCSC1=N/C(=C\c2ccc3c(c2)OCO3)C(=O)S1,-9%,1%,-23,-14%,1%
O=C1C2C3C=CC(C4CC34)C2C(=O)N1/N=C/c1ccc(-c2ccc(Cl)cc2[N+](=O)[O-])o1 (centres undefined),?,-9%,?,?,-3%
Cc1cccc(-c2nsc(SCC(=O)NCC3CCCO3)n2)c1 (centres undefined),20µM*,.,.,.,3%
O=C(OC1CCOC1=O)c1cccc(S(=O)(=O)N2CCc3ccccc3C2)c1 (centres undefined),13µM*,3%[46 µM],.,.,11%
CC(=O)N1CCC(N(Cc2ccco2)C(=O)Nc2ccc(Br)cc2F)CC1,.,2%[46 µM],.,.,.
O=C(Nc1ccccc1)c1cnc2ccccc2n1,-13%,-7%,-114*,-12%,-8%
CCCCNC(=O)/C(C#N)=C/c1cccnc1,-4%,-11%,-106*,?,0%
O=C(CCCOc1ccccc1)NCC1CCCO1 (centres undefined),-3%,13%,-18,13µM*,-7%
O=C(/C=C/c1ccccc1Cl)NCc1cccs1,?,-9%,29,14µM*,-3%
SMILES,ALDH1A1 block,LMNA splice mod,PNC inhibitor,HPGD inh,Luc counter
C/C=C/C=C/C(=O)Nc1nccs1,-8%,-15%,-116*,-21%,-3%
CCOCC(=O)N1CCN(c2ccc(F)cc2)CC1,2.2µM*,5%,4,-6%,-4%
O=C(NCC(=O)N(Cc1ccccc1)C(C(=O)NC1CCCC1)c1ccncc1)c1ccco1 (centres undefined),?,?,-16,-13%,-2%
CCOC(=O)c1c(NC(=O)Cn2cnc([N+](=O)[O-])n2)sc2c1CCC(C)C2 (centres undefined),-2%,13%[0.0737 µM],23,-4%,-4%
Cc1cccc(N(CC(=O)NC2CCCCC2)C(=O)Cn2nnc(-c3ccc(C)o3)n2)c1,-6%,.,.,.,-1%
COC(=O)c1[nH]nc2c1C(=O)N(Cc1ccccc1)C2=O,?,?,26,10µM*,1%
Cc1nn(C2CCCCC2)c(N)c1-c1ccccc1,-3%,2%,31,11µM*,2%
